This is an account of results in PubChem BioAssay AID504850 (National Center for Advancing Translational Sciences (NCATS), 2011).

SMILES strings stand for the structures. The campaign covered roughly 2,300 compounds. About 1,200 (52%) were called active. Inconclusive results (about 34%) are left out. So high a share suggests a set chosen from earlier hits. Some of the results follow. Unmarked numbers belong to inactive results. The call rests on the fitted dose curve; in most records, active means well fitted inhibition curve with a large enough effect; inconclusive means small, poorly fitted or top-dose-only effect, or effect the other way; inactive means no such curve, though single readings can be large or run the other way.
On the % scale 0 is the no-effect control and ±100 the full control effect; potency means the concentration at half of the fitted maximal effect.

The assay can be described thus: Confirmation screen for delayed death inhibitors of the malarial parasite plastid, 48 hour incubation. Further: nearly all actives have a fitted effect of over 65% in size. Conditions: P. falciparum-infected erythrocytes, luciferase growth; series mostly up to 28.7 µM; activity change, negative = inhibition: at the top concentration. In short, it runs like this: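 Single-generation (48 h, 37 C) exposure of integrated firefly luciferase-reporter P. falciparum in red cells, 0.1% parasitemia at 2% hematocrit, Albumax-supplemented RPMI. Falling luciferase signal marks parasite growth inhibition.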
Regarding `CSc1ccc(CNC(=O)C(C)n2nc(C)c3c(C)n(-c4ccccc4)nc3c2=O)cc1` (stereo not drawn), the Potency is 14.1 µM (active).

As to `Cc1cc(=O)n2nc(N3CCCC(C(=O)NCc4ccc(Cl)cc4)C3)sc2n1` (stereo not drawn), the Potency is 12.6 µM (active).

`CCc1cc(SC#N)ccc1N`: the Potency was 10 µM (active).

Take `CCOC(=O)c1cnc2ccccc2c1NCCc1ccc(OC)c(OC)c1`: the Potency is 11.2 µM (active).

As to `CC(=O)O[C@@]12CO[C@@H]1C[C@H](O)[C@@]1(C)C(=O)[C@H](O)C3=C(C)[C@@H](OC(=O)C(O)[C@@H](NC(=O)OC(C)(C)C)c4ccccc4)C[C@@](O)([C@@H](OC(=O)c4ccccc4)[C@H]21)C3(C)C` (stereo partly drawn), the Potency was 0.141 µM (active).

With `C=CCc1cccc(CNc2ccc(Br)cc2)c1O`, the Potency was 3.98 µM (active).

As for `O=C(CCl)Nc1cccc(S(=O)(=O)NC2=NCCC2)c1`, the Potency is 1.26 µM (active).

As to `COc1ccc(C(=O)NC2CC2)cc1OC1CCN(C/C=C/c2ccccc2)CC1`, the Potency is 8.91 µM (active).

For `Cc1cccc(C)c1NC(=O)CCCSc1nnc(-c2ccc(F)cc2)n1-c1ccccc1`, the Potency is 15.8 µM (active).

Regarding `CC1=Nc2cc(C(=O)N3CCCC3)ccc2Sc2ccc(C)cc21`, the Potency was 5.62 µM (active).

For the compound `COc1cccc(CNC(=O)c2cc3oc4ccccc4c3n2C)c1OC`, the “activity change, negative = inhibition” value was 4.7%.

For `O=C(Nc1nnc(SCc2ccc(F)cc2)s1)c1ccccn1`, the Potency is 3.55 µM (active).

With `O=C(NC(Cc1c[nH]c2ccccc12)C(=O)Nc1ccc(F)cc1)c1cccs1` (stereo not drawn), the Potency is 7.08 µM (active).

As for `COc1cc(C(=O)Nc2ccc(S(=O)(=O)Nc3cc(C)on3)cc2)cc(OC)c1OC`, the “activity change, negative = inhibition” value is 3.18%.

Regarding `COc1ccc(/C=C2\CC/C(=C\c3ccc(OC)c(OC)c3)C2=O)cc1OC`, the Potency was 15.8 µM (active).

As to `N#Cc1ccccc1S(=O)(=O)N1CCC(C(=O)NCc2ccccc2CN2CCCC2)CC1`, the Potency is 12.6 µM (active).

Take `Cc1onc(-c2c(Cl)cccc2Cl)c1C(=O)N=C(N)N1CC(C)OC(C)C1` (stereo not drawn): the Potency is 11.2 µM (active).

For `COCCCNC(=O)c1cc2cc3cc(OC)ccc3nc2o1`, the Potency was 5.01 µM (active).

For `COc1ccc(C(=O)NCC(=O)N/N=C/c2ccc([N+](=O)[O-])s2)cc1OC`, the Potency is 11.2 µM (active).

Regarding `CC(C)CC1NC(=S)N(Cc2ccccc2)C1=O` (stereo not drawn), the Potency is 5.01 µM (active).

For `Cn1nnnc1Sc1ncnc2scc(-c3cccc(S(C)(=O)=O)c3)c12`, the Potency is 12.6 µM (active).

With `N#Cc1cccc(NC(=O)Cn2c3[n+](c4ccc(C(F)(F)F)cc42)CCCCC3)c1`, the Potency was 4.47 µM (active).

Consider `Cc1cccc(NC(=O)CSc2nc3ccccc3nc2N2CCCC2)c1`, for which the Potency is 14.1 µM (active).

As to `CCc1ccc(OCCNC(=O)c2ccccc2SCc2ccccc2)cc1`, the Potency is 14.1 µM (active).

For the compound `Cc1ccc(C(=O)OCc2nc(N)nc(Nc3ccccc3C)n2)cc1`, the Potency was 12.6 µM (active).

`Cc1cc([N+](=O)[O-])ccc1NC(=O)CSc1nncn1-c1cccnc1`: the “activity change, negative = inhibition” value is -17.8%.

Regarding `CCn1cc(C(=O)O)c(=O)c2cc(F)c(N/N=C/c3ccccc3)cc21`, the Potency was 12.6 µM (active).

Take `COc1ccc(/C=N/NC(=O)c2cc(-c3ccccc3OC(C)C)nc3ccccc23)cc1CN1CCOCC1`: the “activity change, negative = inhibition” value was -26.3%.

Regarding `Cc1ccc(-c2csc3ncn(CC#N)c(=O)c23)cc1C`, the “activity change, negative = inhibition” value is -28.7%.

On to `COc1cccc(C(=O)N/N=C(\C)CC(=O)Nc2ccc(N(C)C)cc2)c1`, for which the “activity change, negative = inhibition” value is -13.9%.

On to `COc1cccc(-c2sc3ccc(OC)cc3c2-c2cc(F)cc(OC)c2)c1`, for which the Potency was 11.2 µM (active).

On to `CCOC(=O)C1CCCN(Cc2ccc(OCc3ccccc3)c(OC)c2)C1` (stereo not drawn), for which the Potency is 14.1 µM (active).

Consider `C/C(=C\C(=O)c1ccncc1)Nc1ccccc1O`, for which the Potency is 14.1 µM (active).

As to `CC[C@H]1OC(=O)[C@H](C)[C@@H](O[C@H]2C[C@@](C)(OC)[C@@H](O)[C@H](C)O2)[C@H](C)[C@@H](O[C@@H]2O[C@H](C)C[C@H](N(C)C)[C@H]2O)[C@](C)(O)C[C@@H](C)CN(C)[C@H](C)[C@@H](O)[C@]1(C)O`, the Potency is 14.1 µM (active).

For `N=C1S/C(=C\c2ccco2)C(=O)N1c1nccs1`, the Potency was 14.1 µM (active).

On to `Cn1cc([N+](=O)[O-])c(C(=O)Nc2ccn(C34CC5CC(CC(C5)C3)C4)n2)n1`, for which the “activity change, negative = inhibition” value was -7.7%.

With `C[C@@H]1[C@H](O)C[C@@]23COC(=O)C2=CCCC3[C@@]1(C)CCC1COC(=O)C1` (stereo partly drawn), the “activity change, negative = inhibition” value is -24.3%.

Consider `O=C(c1ccc(S(=O)(=O)Cc2ccccc2Cl)c([N+](=O)[O-])c1)N1CCOCC1`, for which the Potency was 10 µM (active).

Take `Cc1cc(OCCN2CCN(S(=O)(=O)c3ccccc3F)CC2)ccc1C(C)C`: the “activity change, negative = inhibition” value was -46.5%.

Regarding `O=C(COc1ccccc1)N1CCN(S(=O)(=O)c2ccc(Br)cc2)CC1`, the Potency is 11.2 µM (active).

For the compound `CCCCN1/C(=C/c2cccc[n+]2C)Sc2cc(NC(C)=O)ccc21`, the Potency is 3.16 µM (active).

As to `CCC(C)[C@H](NC(=O)[C@H](Cc1ccccc1)n1c(=O)[nH]c2ccccc2c1=O)C(=O)NCC1CCC(C(=O)O)CC1` (stereo partly drawn), the Potency is 12.6 µM (active).

With `C=C1c2c(Cl)ccc(O)c2C(O)=C2C(=O)[C@@]3(O)C(O)=C(C(N)=O)C(=O)[C@@H](N(C)C)[C@@H]3[C@@H](O)[C@H]12`, the Potency was 4.47 µM (active).

For the compound `O=C(/C=C/c1ccc(Cl)c(Cl)c1)NCCCn1ccnc1`, the Potency was 15.8 µM (active).

As to `COc1ccc2[nH]c(=O)c(CN(CCCN(C)C)C(=O)Nc3ccc(F)cc3)cc2c1`, the Potency is 14.1 µM (active).

Take `COc1cc(Cn2nnc3ccccc32)ccc1O`: the Potency was 12.6 µM (active).

As for `Fc1ccc(CNc2ccc(N3CCN(Cc4ccccc4)CC3)cc2)cc1`, the Potency is 12.6 µM (active).

On to `COC(=O)c1cn(C)c2ccc(S(=O)(=O)N3CCCC3)cc2c1=O`, for which the “activity change, negative = inhibition” value was -9.9%.

Turning to `CCOC(=O)CC(Nc1nc(N2CCOCC2)nc(N2CCOCC2)n1)c1ccccc1Cl` (stereo not drawn), the Potency was 6.31 µM (active).

`O=C/C=C/c1c(-c2ccccc2)cc2oc3ccccc3cc1-2`: the “activity change, negative = inhibition” value is -24.6%.

As for `Cc1ccc(NC(=O)c2ccc3c(SCC(=O)O)c4c(nc3c2)CCCC4)c(Br)c1`, the Potency is 11.2 µM (active).

`CCNc1ccc(Br)cc(C(=O)/C=C/c2c(Cl)cccc2Cl)c1=O`: the Potency is 10 µM (active).

For the compound `Cc1c(C(c2ccc(Br)cc2)c2c(C)n(C)n(-c3ccccc3)c2=O)c(=O)n(-c2ccccc2)n1C`, the Potency is 12.6 µM (active).
